Counter-ions that a name gives are not always drawn. ± gives the standard deviation of the averaged measurements.
How the values were obtained:
DLD1 [1] = experiment: cell viability (CellTiter-Glo) relative to plate median (fraction of plate median); higher = more viable cells; conditions: 10 µM, treatment time 24 h
Method in brief: (§1)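 Kinase inhibitor library compounds were added at a final 10 µM for 24 h to colorectal cancer cells in 384-well plates, 24 h after seeding. The cells stably expressed lentiviral TCF/Wnt firefly luciferase reporters. Firefly luciferase and CellTiterGlo luminescence came from parallel plates, and each well was normalised to its plate median (webcellHTS2, additive, untransformed), averaged over two independent replicates.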

HCT116 [2] = experiment: as above; conditions: 10 µM; treatment time 24 h; reporter: TCF4/Wnt
Method in brief: as §1

SW480 [3] = experiment: as above; conditions: 10 µM; treatment time 24 h; reporter: 7TFP
Method in brief: as §1

DLD1 [4] = experiment: TCF/Wnt firefly luciferase reporter signal relative to plate median (fraction of plate median); higher = higher Wnt reporter signal; conditions: 10 µM, treatment time 24 h
Method in brief: as §1

HCT116 [5] = experiment: as above; conditions: 10 µM; treatment time 24 h; reporter: TCF4/Wnt
Method in brief: as §1

SW480 [6] = experiment: as above; conditions: 10 µM; treatment time 24 h; reporter: 7TFP
Method in brief: as §1

DLD1 [7] = experiment: cell viability (CellTiter-Glo) relative to plate median (fraction of plate median); higher = more viable cells; conditions: 5 µM; treatment time 24 h; reporter: 7TFP
Method in brief: (§2)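 For this screen, colorectal cancer cell lines carrying stable lentiviral TCF/Wnt firefly luciferase reporters, either 7TFP or TCF4/Wnt, were seeded into 384-well plates. A day's wait of 24 h preceded addition of library compounds at a final 5 µM, which stayed on the cells for 24 h. Firefly luciferase or CellTiterGlo luminescence, read on parallel plates, was normalised to the plate median per well, and the reported value is the mean of two independent replicates.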

HCT116 [8] = experiment: as above; conditions: 5 µM; treatment time 24 h; reporter: TCF4/Wnt
Method in brief: as §2

SW480 [9] = experiment: as above; conditions: 5 µM; treatment time 24 h; reporter: 7TFP
Method in brief: as §2

DLD1 [10] = experiment: TCF/Wnt firefly luciferase reporter signal relative to plate median (fraction of plate median); higher = higher Wnt reporter signal; conditions: 5 µM; treatment time 24 h; reporter: 7TFP
Method in brief: as §2

SW480 [11] = experiment: as above; conditions: 5 µM; treatment time 24 h; reporter: 7TFP
Method in brief: as §2

Compound | cell viability (DLD1 [1]; reporter: 7TFP) | cell viability (DLD1 [1]; reporter: TCF4/Wnt) | cell viability (HCT116 [2]) | cell viability (SW480 [3]) | TCF/Wnt firefly luciferase reporter signal (DLD1 [4]; reporter: 7TFP) | TCF/Wnt firefly luciferase reporter signal (DLD1 [4]; reporter: TCF4/Wnt) | TCF/Wnt firefly luciferase reporter signal (HCT116 [5]) | TCF/Wnt firefly luciferase reporter signal (SW480 [6]) | cell viability (DLD1 [7]) | cell viability (HCT116 [8]) | cell viability (SW480 [9]) | TCF/Wnt firefly luciferase reporter signal (DLD1 [10]) | TCF/Wnt firefly luciferase reporter signal (SW480 [11])
Cc1[nH]c(/C=C2\C(=O)Nc3ccc(S(=O)(=O)N(C)c4cccc(Cl)c4)cc32)c(C)c1C(=O)N1CCN(C)CC1 | 1.13 | 1.04 ± 0.066 | 1.09 ± 0.13 | 1.06 ± 0.11 | 0.858 ± 0.37 | 0.954 ± 0.14 | 0.756 ± 0.098 | 0.964 ± 0.065 | – | – | – | – | –
Cc1nc(N)sc1-c1ccnc(Nc2ccc(N3CCOCC3)cc2)n1 | 1.09 ± 0.14 | 1.09 ± 0.085 | 1.07 ± 0.064 | 1.06 ± 0.028 | 1.24 ± 0.23 | 1.23 ± 0.36 | 1.72 ± 0.2 | 0.774 ± 0.36 | – | – | – | – | –
Cc1ccc(NC(=O)c2cccc(N(C)C)c2)cc1NC(=O)c1ccc(O)cc1 | 1.11 ± 0.16 | 1.095 ± 0.0071 | 1.23 ± 0.11 | 0.907 ± 0.033 | 1.07 ± 0.092 | 1.12 ± 0.014 | 1.04 ± 0.035 | 0.955 ± 0.092 | – | – | – | – | –
Cc1ccc(NC(=O)c2ccc(CN3CCN(C)CC3)cc2)cc1Nc1nccc(-c2cccnc2)n1 [Imatinib Mesylate] | 0.9835 ± 0.0064 | 0.907 ± 0.17 | 0.91 ± 0.024 | 0.984 ± 0.066 | 2.07 ± 0.14 | 1.51 ± 0.4 | 1.32 ± 0.47 | 1.73 ± 0.15 | – | – | – | – | –
Cc1cc(Nc2cc(N3CCN(C)CC3)nc(Sc3ccc(NC(=O)C4CC4)cc3)n2)n[nH]1 [VX-680 (MK-0457, Tozasertib)] | 1.12 ± 0.18 | 0.975 ± 0.078 | 1.02 ± 0.028 | 1.16 ± 0.021 | 0.773 ± 0.0014 | 0.776 ± 0.057 | 1.56 ± 0.13 | 1.11 ± 0.23 | – | – | – | – | –
Oc1ccc(-c2nc(-c3ccc(F)cc3)c(-c3ccncc3)[nH]2)cc1 | 1.08 ± 0.064 | 1.04 ± 0.014 | 1.14 ± 0.021 | 0.916 ± 0.013 | 0.747 ± 0.27 | 0.85 ± 0.04 | 1.05 ± 0.035 | 0.792 ± 0.15 | – | – | – | – | –
CO[C@H]1C[C@@H]2CC[C@@H](C)[C@@](O)(O2)C(=O)C(=O)N2CCCC[C@H]2C(=O)O[C@H]([C@H](C)C[C@@H]2CC[C@@H](OCCO)[C@H](OC)C2)CC(=O)[C@H](C)/C=C(\C)[C@@H](O)[C@@H](OC)C(=O)[C@H](C)C[C@H](C)/C=C/C=C/C=C/1C [Everolimus (RAD001)] | 1.04 ± 0.11 | 1.02 ± 0.028 | 0.974 ± 0.094 | 1.26 ± 0.028 | 0.893 ± 0.091 | 1.05 ± 0.14 | 0.951 ± 0.15 | 1.42 ± 0.057 | – | – | – | – | –
N#CC(=C(/N)Sc1ccccc1N)/C(C#N)=C(\N)Sc1ccccc1N | 1.08 ± 0.064 | 1.003 ± 0.0099 | 0.938 ± 0.043 | 1.06 ± 0.05 | 1.73 ± 0.11 | 1.27 ± 0.064 | 0.95 ± 0.071 | 1.59 ± 0.16 | – | – | – | – | –
Cc1ccc(C(=O)Nc2cccc(C(F)(F)F)c2)cc1Nc1nc(-c2cccnc2)nc2c1cnn2C | 1.07 ± 0.035 | 1.06 | 0.912 ± 0.2 | 1.05 ± 0.042 | 1.36 ± 0.085 | 0.925 ± 0.2 | 1.12 ± 0.099 | 0.952 ± 0.48 | – | – | – | – | –
CCN1CCN(c2ccc(Nc3cc(N(C)C(=O)Nc4c(Cl)c(OC)cc(OC)c4Cl)ncn3)cc2)CC1 | 1.36 ± 0.18 | 1.06 ± 0.071 | 1.16 ± 0.092 | 0.921 ± 0.033 | 1.24 ± 0.11 | 1.06 ± 0.51 | 0.852 ± 0.15 | 0.921 ± 0.12 | – | – | – | – | –
Cc1ccc(-n2nc(C(C)(C)C)cc2NC(=O)Nc2ccc(OCCN3CCOCC3)c3ccccc23)cc1 [BIRB 796 (Doramapimod)] | 1.15 ± 0.057 | 1.12 ± 0.17 | 1.06 ± 0.096 | 0.975 ± 0.064 | 0.984 ± 0.0028 | 1.05 ± 0.17 | 1.18 ± 0.22 | 1.07 ± 0.078 | – | – | – | – | –
C[C@@H](Oc1cc(-n2cnc3ccc(CN4CCN(C)CC4)cc32)sc1C(N)=O)c1ccccc1C(F)(F)F | 0.905 ± 0.036 | 0.934 ± 0.033 | 0.782 ± 0.0057 | 1.05 ± 0.057 | 0.726 ± 0.15 | 0.565 ± 0.17 | 0.335 ± 0.045 | 0.941 ± 0.11 | – | – | – | – | –
CCCS(=O)(=O)Nc1ccc(F)c(C(=O)c2c[nH]c3ncc(Cl)cc23)c1F | 1.03 ± 0.08 | 0.942 ± 0.074 | 1.12 ± 0.071 | 0.837 ± 0.013 | 0.775 ± 0.33 | 0.746 ± 0.1 | 1.05 ± 0.11 | 0.786 ± 0.067 | – | – | – | – | –
Cc1[nH]c(/C=C2\C(=O)Nc3ccccc32)c(C)c1CCC(=O)O | 0.941 ± 0.028 | 0.997 ± 0.061 | 1.08 ± 0.13 | 0.96 ± 0.044 | 1.93 ± 0.38 | 1.26 ± 0.41 | 1.4 ± 0.59 | 1.22 ± 0.16 | – | – | – | – | –
O=C(NOC[C@H](O)CO)c1ccc(F)c(F)c1Nc1ccc(I)cc1F | 1.25 ± 0.064 | 1.05 ± 0.014 | 0.907 ± 0.058 | 1.11 ± 0.028 | 1.62 ± 0.17 | 1.28 ± 0.26 | 1.06 ± 0.028 | 1.75 ± 0.092 | 1.1 ± 0.064 | 0.895 ± 0.05 | 1.03 ± 0.05 | 1.34 ± 0.22 | 1.47 ± 0.071
Cc1ncc(-c2ccnc(Nc3ccc(S(C)(=O)=O)cc3)n2)n1C(C)C | 1.25 ± 0.16 | 1.32 ± 0.099 | 0.766 ± 0.3 | 1.47 ± 0.05 | 0.499 ± 0.026 | 0.277 ± 0.063 | 0.156 ± 0.042 | 0.793 ± 0.035 | – | – | – | – | –
O=C(Nc1cc(C(F)(F)F)cc(C(F)(F)F)c1)c1cc(Cl)ccc1O | 0.48 ± 0.1 | 0.618 ± 0.011 | 0.303 ± 0.12 | 0.477 ± 0.03 | 0.473 ± 0.11 | 1.47 ± 0.67 | 0.133 ± 0.072 | 0.3675 ± 0.0021 | – | – | – | – | –
COc1cc(CCc2cc(NC(=O)c3ccc(N4CC(C)NC(C)C4)cc3)n[nH]2)cc(OC)c1 (stereo not drawn) | 0.967 ± 0.1 | 0.951 ± 0.04 | 1.04 ± 0.058 | 1.07 ± 0.05 | 0.794 ± 0.042 | 0.718 ± 0.011 | 0.502 ± 0.34 | 0.93 ± 0.099 | – | – | – | – | –
O=C1Nc2ccccc2/C1=C1/Nc2ccccc2C1=O [Indirubin] | 0.941 ± 0.044 | 0.819 ± 0.025 | 1.09 ± 0.13 | 0.862 ± 0.034 | 1.44 ± 0.057 | 1.2 ± 0.31 | 0.935 ± 0.054 | 1.08 ± 0.042 | – | – | – | – | –
COC(=O)Nc1ccc(-c2nc(N3CCOCC3)c3cnn(C4CCN(Cc5cccnc5)CC4)c3n2)cc1 | 0.796 ± 0.069 | 0.872 ± 0.036 | 0.759 ± 0.059 | 1.055 ± 0.0071 | 0.372 ± 0.064 | 0.632 ± 0.04 | 0.595 ± 0.068 | 0.765 ± 0.066 | – | – | – | – | –
O=c1sn(-c2cccc3ccccc23)c(=O)n1Cc1ccccc1 [Tideglusib] | 1.03 ± 0.081 | 0.9475 ± 0.005 | 1.03 ± 0.067 | 0.946 ± 0.0099 | 1.32 ± 0.035 | 1.17 | 1.285 ± 0.0071 | 1.11 ± 0.064 | – | – | – | – | –

Source: the supplement of paper PMC6522484
